Drawing on PubChem BioAssay (NCI), this text covers growth for five compounds.

Holding throughout (assay): NCI-60 one-dose screen, 48 h (100 = growth as untreated, 0 = no growth, -100 = all killed)
The test system of one experiment is SK-MEL-2 melanoma. The note with it: 10 µM unless noted.
For the next experiment, the system named is EKVX NSCLC. The settings on record: 10 µM.
A further experiment relates to SN12C renal. The settings on record: 10 µM unless noted.
The test system of another experiment is UO-31 renal. The settings on record: 10 µM unless noted.
A further experiment has as its system TK-10 renal. The note with it: 10 µM unless noted.
A further experiment deals with ACHN renal. The settings on record: 10 µM unless noted.
The test system of the next experiment is CAKI-1 renal. The settings on record: 10 µM unless noted.
Another experiment concerns A498 renal. The settings on record: 10 µM unless noted.
For the next experiment, the system named is CCRF-CEM leukemia. The settings on record: 10 µM.
A further experiment has as its system MOLT-4 leukemia. The settings on record: 10 µM unless noted.
The next experiment deals with SR leukemia. The note with it: 10 µM unless noted.
Another experiment has as its system RPMI-8226 leukemia. The settings on record: 10 µM unless noted.
The subject of the next experiment is OVCAR-8 ovarian. The note with it: 10 µM unless noted.
For another experiment, the system named is OVCAR-5 ovarian. The settings on record: 10 µM unless noted.
Another experiment deals with OVCAR-4 ovarian. The note with it: 10 µM unless noted.
A further experiment concerns SK-OV-3 ovarian. The settings on record: 10 µM unless noted.
In a further experiment the test system is IGROV1 ovarian. The settings on record: 10 µM unless noted.
In the next experiment the test system is OVCAR-3 ovarian. The note with it: 10 µM unless noted.
The test system of the next experiment is HS 578T breast. The note with it: 10 µM unless noted.
In another experiment the test system is NCI/ADR-RES ovarian. The note with it: 10 µM unless noted.

Values joined by “and” are separate entries in the source; they are usually repeats but may differ in a detail not shown here. Identical values can stand only once. Compounds without any hit were thinned out: in the full panel of roughly 83,000, 20% have a hit.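 Cells were grown in 96-well plates and exposed to the test compound at a single concentration for 48 hours; results are reported as percent growth, with values below 10 considered active.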 Active and inactive are the calls of the source.

As for `CC1CCC(C(C)C)C(NNC(N)=O)C1` (configuration not stated), the growth in the experiment on SK-MEL-2 melanoma was 107% (inactive); in the experiment on EKVX NSCLC, 101% (inactive); in the experiment with SN12C renal it was 101% (inactive); with UO-31 renal, 86.6% (inactive); in the experiment on TK-10 renal, 105% (inactive); in the experiment on ACHN renal, 110% (inactive). Further, the growth with CAKI-1 renal is 98.9% (inactive); with A498 renal it was 102% (inactive); in the experiment on CCRF-CEM leukemia, 106% (inactive); in the experiment on MOLT-4 leukemia it was 113% (inactive); in the experiment with SR leukemia it was 100% (inactive); with RPMI-8226 leukemia, 98.5% (inactive). The growth is 100% (inactive) in the experiment on OVCAR-8 ovarian; 131% (inactive) in the experiment on OVCAR-5 ovarian; 111% (inactive) with OVCAR-4 ovarian; 109% (inactive) with SK-OV-3 ovarian; 110% (inactive) in the experiment on IGROV1 ovarian; 103% (inactive) in the experiment on OVCAR-3 ovarian. The growth with HS 578T breast was 91.6% (inactive); in the experiment on NCI/ADR-RES ovarian, 105% (inactive).

In the case of `CC[C@H](CC[C@@H](C)[C@H]1CC[C@H]2[C@@H]3CC=C4C[C@@H](O)CC[C@]4(C)[C@H]3CC[C@]12C)C(C)C`, the growth in the experiment with SK-MEL-2 melanoma is 100% (inactive) and 117% (inactive); in the experiment with EKVX NSCLC, 102% (inactive) and 107% (inactive); in the experiment with SN12C renal it was 94.7% (inactive) and 105% (inactive); with UO-31 renal, 92.7% (inactive) and 96.2% (inactive); in the experiment on TK-10 renal, 91.7% (inactive) and 107% (inactive); in the experiment with ACHN renal it was 94.4% (inactive) and 103% (inactive). Also, the growth is 93.2% (inactive) and 90% (inactive) in the experiment with CAKI-1 renal; 103% (inactive) and 105% (inactive) in the experiment on A498 renal; 91.1% (inactive) and 97.8% (inactive) in the experiment on CCRF-CEM leukemia; 108% (inactive) and 103% (inactive) in the experiment on MOLT-4 leukemia; 109% (inactive) and 101% (inactive) in the experiment on SR leukemia; 114% (inactive) in the experiment with RPMI-8226 leukemia. The growth is 98.9% (inactive) and 105% (inactive) in the experiment on OVCAR-8 ovarian; 45.2% (inactive) and 103% (inactive) with OVCAR-5 ovarian; 97.6% (inactive) and 114% (inactive) in the experiment with OVCAR-4 ovarian; 111% (inactive) in the experiment with IGROV1 ovarian; 112% (inactive) and 108% (inactive) in the experiment with OVCAR-3 ovarian; 96.5% (inactive) and 103% (inactive) in the experiment on HS 578T breast. Besides, the growth in the experiment with NCI/ADR-RES ovarian is -46.1% (active) and 101% (inactive).

Turning to `O=C(Cc1ccccc1)c1ccc(O)c(Cl)c1`, the growth is 64.9% (inactive) in the experiment on SK-MEL-2 melanoma; 66.1% (inactive) in the experiment with EKVX NSCLC; 31.1% (inactive) with SN12C renal; 36.5% (inactive) in the experiment with UO-31 renal; 47.4% (inactive) with TK-10 renal; 37.6% (inactive) in the experiment on ACHN renal. Moreover, the growth was 42.1% (inactive) with CAKI-1 renal; 105% (inactive) with A498 renal; -27.2% (active) in the experiment on CCRF-CEM leukemia; 22.6% (inactive) in the experiment with MOLT-4 leukemia; 10.2% (inactive) in the experiment with SR leukemia; 43.4% (inactive) in the experiment on OVCAR-8 ovarian. In addition, the growth with OVCAR-5 ovarian was 65.6% (inactive); in the experiment on OVCAR-4 ovarian, 63.5% (inactive); in the experiment on IGROV1 ovarian, 60.4% (inactive); in the experiment on OVCAR-3 ovarian it was 12.4% (inactive); in the experiment on HS 578T breast it was 37.4% (inactive); in the experiment on NCI/ADR-RES ovarian, 28.5% (inactive).

For `Nc1ccc2c(O)cc(S(=O)(=O)O)cc2c1`, the growth in the experiment with SK-MEL-2 melanoma is 108% (inactive) and 92.1% (inactive); with EKVX NSCLC, 102% (inactive) and 110% (inactive); in the experiment on SN12C renal it was 95.4% (inactive) and 86.9% (inactive); in the experiment on UO-31 renal it was 69.5% (inactive) and 63.5% (inactive); in the experiment with TK-10 renal, 94.4% (inactive) and 143% (inactive); in the experiment with ACHN renal, 95.8% (inactive) and 92.8% (inactive). In addition, the growth in the experiment with CAKI-1 renal is 87.1% (inactive); in the experiment with A498 renal, 102% (inactive) and 100% (inactive); in the experiment with CCRF-CEM leukemia, 74.6% (inactive); in the experiment with MOLT-4 leukemia it was 87.3% (inactive) and 92.5% (inactive); with SR leukemia it was 86.3% (inactive); in the experiment on OVCAR-8 ovarian, 105% (inactive) and 97.8% (inactive). The growth was 103% (inactive) in the experiment on OVCAR-5 ovarian; 93.5% (inactive) with OVCAR-4 ovarian; 130% (inactive) and 86.1% (inactive) in the experiment with IGROV1 ovarian; 126% (inactive) and 105% (inactive) in the experiment with OVCAR-3 ovarian; 96.3% (inactive) with HS 578T breast; 105% (inactive) in the experiment with NCI/ADR-RES ovarian.

Take `CCCCOc1ccc(Nc2cc(Cl)ccc2C(=O)O)cn1`: the growth was 79.3% (inactive) and 112% (inactive) with SK-MEL-2 melanoma; 101% (inactive) and 98.6% (inactive) with EKVX NSCLC; 94.2% (inactive) and 104% (inactive) in the experiment on SN12C renal; 6.77% (active) and 86.2% (inactive) in the experiment with UO-31 renal; 112% (inactive) and 121% (inactive) in the experiment on TK-10 renal; 106% (inactive) and 89.9% (inactive) in the experiment with ACHN renal. The growth in the experiment with CAKI-1 renal was 97.7% (inactive) and 94.4% (inactive); in the experiment on A498 renal, 102% (inactive); in the experiment with CCRF-CEM leukemia it was 82.3% (inactive) and 95% (inactive); with MOLT-4 leukemia it was 94.6% (inactive) and 108% (inactive); in the experiment on SR leukemia, 96.1% (inactive); with OVCAR-8 ovarian it was 111% (inactive) and 94.6% (inactive). In addition, the growth was 110% (inactive) and 101% (inactive) in the experiment on OVCAR-5 ovarian; 92.4% (inactive) in the experiment on OVCAR-4 ovarian; 42.5% (inactive) and 104% (inactive) in the experiment with IGROV1 ovarian; 111% (inactive) and 106% (inactive) in the experiment with OVCAR-3 ovarian; 90.4% (inactive) and 97.4% (inactive) in the experiment on NCI/ADR-RES ovarian.
